Compound activity as filed in PubChem.
Only some compounds are listed: those with a hit (about 6.2% of all), similar ones and a draw of the others.
KB-3-1 tox: kills parental KB-3-1 adenocarcinoma cells. KB-3-1 viability, CellTiter-Glo ATP luminescence, 72 h. Potency, µM (titrated, usually from 46.1 µM), most hits filed as cytotoxic. hit rate 1.4% among 400,000; also: nearly all actives have a fitted effect of over 60% in size
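Viability of parental KB-3-1 cells, measured by CellTiter-Glo luminescence, followed a 72 h incubation at 37 °C with pinned compounds in phenol-red-free DMEM containing 10% FBS.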
ATXN viability: reduces viability in counter-screen for ATXN expression inhibitors. S2 cells (HEK-293 line with an ATXN2-luciferase reporter) viability, CellTiter-Fluor protease fluorescence, 24 h. Potency, µM (doses to about 56.7 µM), hits mostly cytotoxic. hit rate 0.49% among 400,000; also: nearly all actives have a fitted effect of over 40% in size
HT1080-NT tox: kills 2HG-producing HT-1080-NT fibrosarcoma cells | HT-1080-NT fibrosarcoma viability, CellTiter-Glo ATP luminescence, 48 h | Potency, µM (series often up to 46.1 µM), actives largely listed as cytotoxic | hit rate 1.6% among 360,000;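 also: NT is the 2HG producing partner of a matched IDH1 knockdown line; nearly all actives have a fitted effect of over 55% in size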
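HT-1080-NT fibrosarcoma cells (2HG-overproducing), 750 cells/well in RPMI with 5% FBS, dosed after 2 h and incubated 48 h at 37C. CellTiter-Glo luminescence normalized to DMSO and no-cell wells; concentration-response curves fitted and classed.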
KB-V1 cytotox: KB-V1 MDR subline cytotoxicity; hit rate 3.4% among 400,000; AID 1347076; KB-V1 MDR cells viability, CellTiter-Glo, 72 h; Potency, µM (series often up to 46.1 µM), usual class: cytotoxic; also: nearly all actives have a fitted effect of over 60% in size
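Drug-selected KB-V1 cells, grown in DMEM lacking phenol red with 10% FBS, receive compound titrations; after three days at 37 degrees C, surviving cell ATP is quantified by CellTiter-Glo luminescence and responses normalized and curve-fitted.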
ATXN2 expr inh: ATXN2 expression inhibition. Potency, µM (titrated, usually from 57 µM), usual class: inhibitors. AID 1745845. HEK-293 ATXN2-luciferase reporter, luminescence, 24 h. hit rate 0.72% among 360,000; also: nearly all actives have a fitted effect of over 55% in size
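ATXN2-luciferase reporter cells (luciferase flanked by upstream and downstream ATXN2 gene portions) were treated 24 h at 37 °C with compounds at up to 57 uM. SteadyGlo luminescence gave expression; GF-AFC fluorescence gave viability.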
HT1080 IDH1KD tx: HT-1080 IDH1 knockdown cell toxicity (counter line); HT-1080 IDH1 knockdown viability, ATP luminescence, 48 h; Potency, µM (doses to about 46.1 µM), usual class: cytotoxic; hit rate 2% among 360,000; AID 686971
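Assay cells: HT-1080 with IDH1 knockdown, 750 per well, RPMI/5% FBS. Exposure: 48 h at 37 °C following 2 h pre-incubation. Read: CellTiter-Glo luminescence; fitted concentration-response, curve class assigned.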
Hits are given with their value; [ ] = another dose, or the depositor's remark. Calls follow the shape of the dose curve; as a rule, active = well fitted curve in the direction sought with a large enough effect; inconclusive = small, poorly fitted or top-dose-only effect, or another doubt; inactive = no such curve, though single readings can be large; an effect the other way counts as inactive or inconclusive.

Results for O=C(/C=C/c1ccco1)N1CCN(C/C=C/c2ccccc2)CC1 ?
KB-3-1 tox: inactive; ATXN viability: inactive; HT1080-NT tox: inactive; KB-V1 cytotox: 14.6µM; ATXN2 expr inh: inactive; HT1080 IDH1KD tx: inactive

What do the screens show for `O=C(CSc1nnc(-c2cccnc2)n1Cc1ccco1)c1ccc2ccccc2c1`?
KB-3-1 tox: inactive; ATXN viability: inactive; HT1080-NT tox: inactive; KB-V1 cytotox: 15µM; ATXN2 expr inh: inactive; HT1080 IDH1KD tx: inactive

Results for CCOC1=C2[C@H](c3ccccc3)N(S(=O)(=O)c3ccc(C)cc3)C(C(C)(C)C)[C@H]2C(C#N)(C#N)C(C#N)(C#N)C1 (some centres undefined) ?
KB-3-1 tox: inactive; ATXN viability: 17.8µM; HT1080-NT tox: inconclusive; KB-V1 cytotox: inactive; ATXN2 expr inh: 25.1µM; HT1080 IDH1KD tx: inconclusive

What do the screens show for `Cc1ccc(-c2n[nH]c(=S)n2C)cc1Cl`?
KB-3-1 tox: 4.11µM; ATXN viability: inactive; HT1080-NT tox: inactive; KB-V1 cytotox: 2.91µM; ATXN2 expr inh: inactive; HT1080 IDH1KD tx: inactive

What do the screens show for `O=c1c2ccccc2nc2n1C(CSCc1ccc(Cl)cc1Cl)CS2` (centres undefined)?
KB-3-1 tox: inconclusive; ATXN viability: inactive; HT1080-NT tox: inactive; KB-V1 cytotox: 5.8µM; ATXN2 expr inh: inactive; HT1080 IDH1KD tx: inactive[9.24 µM]

What do the screens show for `Clc1ccc(Cn2ncc3c(NCc4ccccc4)ncnc32)cc1`?
KB-3-1 tox: 5.2µM; ATXN viability: inconclusive; HT1080-NT tox: 5.8µM; KB-V1 cytotox: 6.5µM; ATXN2 expr inh: inactive; HT1080 IDH1KD tx: 4.6µM

Results for Cc1onc(-c2ccccc2Cl)c1C(=O)Nc1nnc(C2CCCCC2)s1 ?
KB-3-1 tox: inactive; KB-V1 cytotox: inactive

How did OCc1ccnc2c(O)cccc12 do in these assays?
KB-3-1 tox: inconclusive; ATXN viability: inactive; HT1080-NT tox: inactive; KB-V1 cytotox: inconclusive; ATXN2 expr inh: inactive; HT1080 IDH1KD tx: inactive

Results for Cc1ccc2c(c1)C(=O)OC(C(=O)Nc1ncc(Cc3ccccc3Cl)s1)C2 (centres undefined) ?
KB-3-1 tox: inactive; ATXN viability: inactive; KB-V1 cytotox: inactive; ATXN2 expr inh: inactive

Results for COc1ccc2c(c1)CCc1c(C(=O)Nc3ccc(F)c(Cl)c3)noc1-2 ?
KB-3-1 tox: inactive; ATXN viability: inactive; KB-V1 cytotox: inconclusive; ATXN2 expr inh: inactive

How did C=C(C)C1CC=C(C)/C(=N/NC(=O)c2ccc(NC(=O)CC)cc2)C1 (centres undefined) do in these assays?
KB-3-1 tox: inactive; ATXN viability: inactive; HT1080-NT tox: inactive; KB-V1 cytotox: 15µM; ATXN2 expr inh: inactive; HT1080 IDH1KD tx: inactive

Results for CN(C)c1ccc(C(CN)c2c[nH]c3ccccc23)cc1 (centres undefined) ?
KB-3-1 tox: inactive; ATXN viability: inactive; HT1080-NT tox: inactive; KB-V1 cytotox: inactive; ATXN2 expr inh: inactive; HT1080 IDH1KD tx: inactive

How did CCc1sc(Nc2cccc(Cl)c2)nc1-c1cc2cccc(OC)c2oc1=O do in these assays?
KB-3-1 tox: inactive; ATXN viability: inactive; KB-V1 cytotox: inactive; ATXN2 expr inh: inactive

How did COc1cc(CNn2c(C)n[nH]c2=S)cc(Cl)c1OCc1ccc(F)cc1 do in these assays?
KB-3-1 tox: inactive; ATXN viability: inactive; HT1080-NT tox: inactive; KB-V1 cytotox: inconclusive; ATXN2 expr inh: inactive; HT1080 IDH1KD tx: inactive

How did CC(C)(C)c1ccc(C(=O)CC(=O)c2cc(Cl)ccc2O)cc1 do in these assays?
KB-3-1 tox: 5.8µM; ATXN viability: inactive; HT1080-NT tox: inconclusive; KB-V1 cytotox: 2.6µM; ATXN2 expr inh: inactive; HT1080 IDH1KD tx: inconclusive

Results for CN1CCc2[nH]c3ccc(Cl)cc3c2C1 ?
KB-3-1 tox: inactive; KB-V1 cytotox: inconclusive

Results for O=Cc1cccnc1SCc1ccccc1 ?
KB-3-1 tox: inconclusive; ATXN viability: inconclusive; HT1080-NT tox: inconclusive; KB-V1 cytotox: 14.6µM; ATXN2 expr inh: inactive; HT1080 IDH1KD tx: inconclusive

What do the screens show for `CN1CCN(c2ccc(NC(=O)c3ccc(-c4ccc(Cl)cc4)o3)cc2)CC1`?
KB-3-1 tox: inconclusive; HT1080-NT tox: 5.8µM; KB-V1 cytotox: inconclusive; ATXN2 expr inh: inconclusive; HT1080 IDH1KD tx: 8.2µM
